Here are results for 9 compounds from PubChem BioAssay.

Experiment [1] in a line: reducers of endogenous Her2 protein level, primary screen, SKBR3 breast tumor cells, AlphaScreen, ATP viability (AID 461;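 active = Her2 level under about 52% in both replicate screens, with viability over 70% of control, limit read from the data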;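 for Her2 level: lower value means less Her2 protein in the cells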;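 for viability: percent of carrier control wells set as 100% viability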). Conditions: 18-24 h, measured here: SKBR3 viability, ATP luminescence, at 10 µM. A general note: Bead proximity is the source of the signal in Alpha formats.
Experiment [2] deals with Receptor tyrosine-protein kinase erbB-2 (Homo sapiens) (UniProt P04626). The description is as above. Conditions: 18-24 h, at 10 µM, stronger effect = lower value.
Sequence of Receptor tyrosine-protein kinase erbB-2 (Homo sapiens) (P04626 whole entry, looked up): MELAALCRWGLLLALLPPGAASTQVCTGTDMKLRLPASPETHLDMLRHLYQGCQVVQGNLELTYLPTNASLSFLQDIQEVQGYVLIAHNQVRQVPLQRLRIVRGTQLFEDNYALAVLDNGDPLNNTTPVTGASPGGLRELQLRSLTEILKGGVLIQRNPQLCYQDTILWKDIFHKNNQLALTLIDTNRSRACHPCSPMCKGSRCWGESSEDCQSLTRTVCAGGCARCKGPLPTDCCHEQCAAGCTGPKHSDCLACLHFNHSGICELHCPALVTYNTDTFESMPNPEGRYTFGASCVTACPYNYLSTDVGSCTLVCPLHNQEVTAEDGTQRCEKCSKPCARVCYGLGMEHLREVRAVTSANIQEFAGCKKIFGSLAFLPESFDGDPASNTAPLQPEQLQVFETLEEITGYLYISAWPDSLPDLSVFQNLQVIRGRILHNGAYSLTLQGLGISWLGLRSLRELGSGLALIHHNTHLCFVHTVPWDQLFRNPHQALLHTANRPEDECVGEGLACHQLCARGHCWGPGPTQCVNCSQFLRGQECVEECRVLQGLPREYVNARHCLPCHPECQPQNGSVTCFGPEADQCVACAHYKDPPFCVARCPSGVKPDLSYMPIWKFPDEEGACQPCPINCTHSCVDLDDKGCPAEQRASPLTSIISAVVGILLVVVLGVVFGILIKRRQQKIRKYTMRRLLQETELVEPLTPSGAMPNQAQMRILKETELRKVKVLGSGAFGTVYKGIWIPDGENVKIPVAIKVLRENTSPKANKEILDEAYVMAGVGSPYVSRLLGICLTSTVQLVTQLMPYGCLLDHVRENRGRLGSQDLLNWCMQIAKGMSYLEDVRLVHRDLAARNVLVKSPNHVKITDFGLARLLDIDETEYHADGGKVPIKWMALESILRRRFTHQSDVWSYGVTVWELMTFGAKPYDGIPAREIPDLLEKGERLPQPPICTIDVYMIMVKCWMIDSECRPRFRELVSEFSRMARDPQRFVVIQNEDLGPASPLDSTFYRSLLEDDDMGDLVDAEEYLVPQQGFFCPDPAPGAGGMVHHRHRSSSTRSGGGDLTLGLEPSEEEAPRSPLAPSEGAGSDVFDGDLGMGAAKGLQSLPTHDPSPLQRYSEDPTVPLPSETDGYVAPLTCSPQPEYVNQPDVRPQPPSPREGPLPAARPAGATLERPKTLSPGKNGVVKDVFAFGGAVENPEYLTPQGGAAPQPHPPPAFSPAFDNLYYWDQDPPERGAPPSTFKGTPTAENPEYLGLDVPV
Experiment [3] in a line: SK-BR-3 cell growth inhibitors, pilot screen, 24 h, human (AID 572;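 active = viability at or below 10% of carrier control in both of two separate runs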;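 note: compound exposure lasted between 18 and 24 h rather than exactly 24 h; 100% = carrier-treated control wells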). The following applies: SK-BR-3 viability, CellTiter-Glo luminescence, at 10 µM, stronger effect = lower value.
Experiment [4] can be described thus: HUVEC growth inhibition – cell-based, human, primary screen (AID 575;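 active = viability at or below 30% in both replicate assays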;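 note: 100% = median of untreated cell wells with 0.1% DMSO on each plate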). Conditions: HUVEC proliferation, CellTiter-Glo luminescence, 72 h; at 10 µM; stronger effect = lower value. In general terms: ATP-based viability assays read luminescence as a measure of living cells.
Experiment [5] can be described thus: growth inhibitors of H69AR lung tumor, primary screen, human, duplicate replicates (AID 580;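 active = viability at or under a set limit in both replicates, limit being median viability minus 3 SD, cut at about 48% in these data, passing the limit was not always enough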;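 note: 100% = mean luminescence of untreated wells and 0% = no signal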). The following applies: H69AR lung tumor cells viability, ATP luminescence, 72 h; at 10 µM; stronger effect = lower value.
Experiment [6] can be described thus: reversal of MRP1-mediated doxorubicin resistance, pilot screen, H69AR cells, doxorubicin co-treatment (AID 601). The following applies: CellTiter-Glo, 72 h, at 10 µM; for differential viability (reversal): stronger effect = higher value.
Experiment [7] in a line: 384-well plate pilot, post-Golgi transport modulator project, inhibition of yeast transport mutant growth (AID 636; in the data active = inhibition above about 31%). Conditions: absorbance 615 nm, about 18 h, stronger effect = higher value.
Experiment [8] can be described thus: growth suppression of yeast trafficking mutant, preliminary HTS, modulators of trafficking downstream of Golgi apparatus project, 1536-format plate, OD 615 nm (AID 637; in the data active = inhibition above about 30%). Conditions: yeast transport mutant growth, absorbance 615 nm, 18 h; stronger effect = higher value.
Experiment [9] is described as follows: OD615 S. cerevisiae growth inhibition, permissive medium, pilot counter-assay, permissive growth control for S. cerevisiae lifespan shortening project (AID 705;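 active = growth inhibition above 25% in both replicates, a cutoff set 3 SD above the mean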). Conditions: OD615, 24 h, at 10 µM, stronger effect = higher value.
Experiment [10] is described as follows: Restrictive medium S. cerevisiae growth inhibition, OD615, pilot screen of yeast lifespan reduction project, restrictive growth control (AID 706;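 active = growth inhibition above a set limit, 3 SD over mean compound inhibition, in both replicates, cut at about 43% in these data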;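 note: modified DeaD lifespan yeast strain shifted to restrictive glucose medium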). Conditions: OD615, 48 h, at 10 µM, stronger effect = higher value.
Experiment [11] can be described thus: viability gain of MRP-1-high H69AR cells under doxorubicin, pilot screen, MRP-1 activator project, CellTiter-Glo, duplicate (AID 807;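 active = viability increase at or above a cutoff of the median across tested compounds plus 3 SD, cut at about 8.5% in these data, passing the limit was not always enough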;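 note: compound pretreatment 18-22 h then 72 h combined with doxorubicin; 0% = doxorubicin alone and 100% = vehicle without doxorubicin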). The following applies: H69AR viability with doxorubicin, CellTiter-Glo luminescence; at 10 µM; stronger effect = higher value.
Experiment [12] can be described thus: growth suppression of beta-catenin knockout HCT116, pilot screen, human colon tumor cells (AID 823;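 active = cell viability at or below a set limit in both duplicate runs, the limit being the all-compound median minus 4 SD, cut at about 23% in these data, passing the limit was not always enough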;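 note: 0% = wells killed by 20 µM Hyamine and 100% = untreated DMSO cell wells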). Conditions: CellTiter-Glo, 60 h, at 10 µM, stronger effect = lower value.
The nature of experiment [13]: growth suppression of PTEN-deleted HCT116, pilot screen, cell-based, HCT116 clonal line, CellTiter-Glo (AID 824;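 active = viability at or below 27.92% in each of two runs, the all-compound median minus 4 SD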;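 note: 0% = 20 µM Hyamine control and 100% = vehicle cell control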). The following applies: 60 h, at 10 µM, stronger effect = lower value.
The nature of experiment [14]: inhibitors of the yeast RAM network, pilot screen, dse1pr::URA3 reporter, 5-FOA selection (AID 869;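 active = inhibition over a set limit, the all-compound mean plus 3 SD, in both replicate runs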;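 note: 0% = DMSO wells with no growth and 100% = 10 µM 1-NA-PP1 with full growth; RAM network block rescues cells from 5-FOA so hits raise OD615 growth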). Conditions: S. cerevisiae dse1pr::URA3 5-FOA growth, OD615, 2 d; at 10 µM; stronger effect = higher value; strain carries analog-sensitive mutant Cbk1 kinase.
Experiment [15] in a line: RAM signaling pathway blockade in yeast – S. cerevisiae, Pdr1DBD-CYC8 efflux-inhibited sensitized strain, primary screen (AID 1298;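 active = RAM network inhibition above 8.4% in each of two replicates, 3 SD over the compound average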;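 note: 0% = DMSO untreated cells without growth and 100% = 10 µM 1-NA-PP1 full growth; higher means more yeast growth rescued from 5-FOA killing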). The following applies: S. cerevisiae cbk1-as DSE1-URA3 strain, 5-FOA growth OD615, 2 d; at 50 µM; stronger effect = higher value.
[16] abbreviates: H69AR cells + 2 uM doxorubicin, measured here: viability with 2 uM doxorubicin, stronger effect = lower value.
The mark [17] stands for this setting: H69AR cells, compound alone cytotoxicity.

Records with an inconclusive call do not appear. Active and inactive are the calls of the source.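 Rule for the calls, unless noted: active = viability loss from added drug above about 55%, and viability with drug at most 40%, in both replicates (limit read from the data, passing the limit was not always enough); inconclusive = both conditions met in only one replicate; inactive = neither replicate meets both conditions.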

Usually viability stands for a read-out of living cells in per cent, often relative to untreated cells. In general, inhibition refers to the change of the read-out against control, counted positive when it falls. As to `Cn1c(NC(=O)c2ccccc2NC(=O)C(C)(C)C)nc2ccccc21`, the viability was 95% in experiment [1]; 95% (inactive) in experiment [3]; 62.8% (inactive) in [4]; 60.6% (inactive) in [5]; 77.5% in experiment [6] (setting [16]); 60.6% in experiment [6] (setting [17]). For the same compound, the viability is 47.1% (inactive) in experiment [12] and 55.1% (inactive) in experiment [13]. For the same compound, the Her2 level in experiment [2] is 116% (inactive). For the same compound, the differential viability (reversal) in [6] (H69AR cells + 2 uM doxorubicin) is -16.9% (inactive). For the same compound, the results for the inhibition in experiment [7], in [8] and in experiment [14] were -1.73% (inactive), 2.33% (inactive) and -0.01% (inactive), respectively. Moreover, the growth inhibition in [9] is 3.42% (inactive); in experiment [10], 8.1% (inactive). Also, the viability increase in experiment [11] is -2.36% (inactive). Further, the RAM network inhibition in experiment [15] is 1.74% (inactive).

With `COc1ccc(CC(=O)NCc2nnc(SCC(=O)Nc3nccs3)n2-c2ccccc2)cc1`, the viability is 99.5% in experiment [1]; 99.5% (inactive) in [3]; 98.4% (inactive) in experiment [4]; 96.6% (inactive) in [5]; 93.9% in [6] (setting [16]); 96.6% in experiment [6] (setting [17]). Further, the viability in experiment [12] is 102% (inactive); in experiment [13] it was 96.7% (inactive). In addition, the Her2 level in [2] is 98% (inactive). Moreover, the differential viability (reversal) in experiment [6] (H69AR cells + 2 uM doxorubicin) is 2.73% (inactive). For the same compound, the results for the inhibition in experiment [7], in experiment [8] and in [14] were -4.4% (inactive), -3.67% (inactive) and 1.48% (inactive), respectively. The growth inhibition in [9] was -3.97% (inactive); in experiment [10], 7.4% (inactive). Further, the viability increase in experiment [11] is -1.27% (inactive). Besides, the RAM network inhibition in experiment [15] was 6.87% (inactive).

Consider `CCN(CC)C(=O)C1CCCN(c2ncnc3c2cnn3-c2ccc(Cl)cc2)C1` (stereo not drawn), for which the viability in experiment [1] was 94.5%; in [3], 94.5% (inactive); in [4], 49.2% (inactive); in experiment [5] it was 86.1% (inactive); in [6] (setting [16]), 83.7%; in [6] (setting [17]), 86.1%. In addition, the results for the viability in experiment [12] and in experiment [13] were 66% (inactive) and 69.7% (inactive), respectively. Also, the Her2 level in experiment [2] is 96.5% (inactive). Moreover, the differential viability (reversal) in [6] (H69AR cells + 2 uM doxorubicin) was 2.38% (inactive). The inhibition is -4.4% (inactive) in experiment [7], -2.17% (inactive) in experiment [8] and 0.62% (inactive) in [14]. Moreover, the figures for the growth inhibition in experiment [9] and in experiment [10] were -7.13% (inactive) and 5.38% (inactive), respectively. Further, in [11], the viability increase was 3.1% (inactive). In [15], the RAM network inhibition is -2.04% (inactive).

On to `CCOC(=O)N1CCN(C(=O)c2c(-c3ccccc3)noc2C)CC1`, for which the viability in experiment [1] was 78%; in [3], 78% (inactive); in [4], 96.6% (inactive); in experiment [5], 95.2% (inactive); in experiment [6] (setting [16]) it was 89.5%; in [6] (setting [17]), 95.2%. Further, the viability in experiment [12] was 104% (inactive); in [13], 87.6% (inactive). In experiment [2], the Her2 level is 104% (inactive). Further, the differential viability (reversal) in [6] (H69AR cells + 2 uM doxorubicin) is 5.67% (inactive). The inhibition in experiment [7] was -6.67% (inactive); in experiment [8], -2.5% (inactive); in [14] it was 3% (inactive). For the same compound, the growth inhibition is -9.5% (inactive) in experiment [9] and -0.595% (inactive) in [10]. The viability increase in [11] was -2.25% (inactive). The RAM network inhibition in [15] is 4.25% (inactive).

For `CCOC(=O)c1csc(NC(=O)C2CCCCC2)n1`, the viability in experiment [1] was 81%; in [3] it was 81% (inactive); in experiment [4], 95% (inactive); in experiment [5], 96.5% (inactive); in experiment [6] (setting [16]) it was 70.2%; in [6] (setting [17]), 96.5%. Besides, the viability in experiment [12] is 91.4% (inactive); in experiment [13], 94.6% (inactive). Besides, the Her2 level in experiment [2] is 90% (inactive). For the same compound, in experiment [6] (H69AR cells + 2 uM doxorubicin), the differential viability (reversal) is 26.3% (inactive). The inhibition in experiment [7] is -1.47% (inactive); in [8], 0.83% (inactive); in [14] it was 0.89% (inactive). Also, the growth inhibition in experiment [9] was -5.67% (inactive); in experiment [10] it was 7.35% (inactive). The viability increase in [11] was 2.52% (inactive). Further, the RAM network inhibition in experiment [15] was 0.47% (inactive).

Regarding `Cc1ccc(-c2cc(C(=O)Nc3cc(C)on3)c3ccccc3n2)c(C)c1`, the viability in [1] is 77.5%; in [3], 77.5% (inactive); in experiment [4], 96% (inactive); in [5], 84.7% (inactive); in experiment [6] (setting [16]), 89.9%; in [6] (setting [17]) it was 84.7%. Moreover, the viability in [12] was 87.4% (inactive); in [13] it was 82.4% (inactive). Also, the Her2 level in [2] was 99.5% (inactive). For the same compound, the differential viability (reversal) in experiment [6] (H69AR cells + 2 uM doxorubicin) was -5.17% (inactive). The inhibition is -4.67% (inactive) in [7], 3.67% (inactive) in experiment [8] and 1.68% (inactive) in [14]. Further, the growth inhibition is -8.89% (inactive) in [9] and -8.38% (inactive) in experiment [10]. The viability increase in experiment [11] was -0.76% (inactive). In addition, in experiment [15], the RAM network inhibition was 7.01% (inactive).

For `CCc1cccc(NC(=O)CCc2nc(-c3cccs3)no2)c1`, the viability in experiment [1] is 108%; in experiment [3], 108% (inactive); in experiment [4] it was 95.4% (inactive); in experiment [5], 101% (inactive); in experiment [6] (setting [16]) it was 85.1%; in [6] (setting [17]) it was 101%. For the same compound, the viability in [12] was 95.6% (inactive); in experiment [13], 97.6% (inactive). In addition, the Her2 level in experiment [2] was 107% (inactive). In addition, the differential viability (reversal) in experiment [6] (H69AR cells + 2 uM doxorubicin) is 15.6% (inactive). In addition, the inhibition was -3.47% (inactive) in experiment [7], -0.98% (inactive) in experiment [8] and 0.515% (inactive) in [14]. For the same compound, the results for the growth inhibition in experiment [9] and in experiment [10] were -1.88% (inactive) and -1.74% (inactive), respectively. In experiment [11], the viability increase is -1.34% (inactive). The RAM network inhibition in experiment [15] is -1.4% (inactive).

Consider `COc1ccc(-c2nc3c(c(SCC(=O)N4CCOCC4)n2)COC(C)(C)C3)cc1`, for which the viability in experiment [1] was 111%; in [3], 111% (inactive); in experiment [4] it was 85.5% (inactive); in [5], 89.2% (inactive); in [6] (setting [16]), 92.1%; in experiment [6] (setting [17]), 89.2%. Also, the viability in experiment [12] was 101% (inactive); in experiment [13] it was 103% (inactive). In experiment [2], the Her2 level was 113% (inactive). In addition, in experiment [6] (H69AR cells + 2 uM doxorubicin), the differential viability (reversal) is -2.95% (inactive). Also, the inhibition in experiment [7] was -2% (inactive); in experiment [8], 13.8% (inactive); in [14], 0.94% (inactive). The growth inhibition is 2.8% (inactive) in experiment [9] and -4.27% (inactive) in experiment [10]. The viability increase in [11] is -1.69% (inactive). Also, the RAM network inhibition in [15] is 2.02% (inactive).

Turning to `CC1CCCN(C(=O)C23CCC(C)(C(=O)C2)C3(C)C)C1` (stereo not drawn), the viability is 99% in [1]; 99% (inactive) in experiment [3]; 103% (inactive) in experiment [4]; 108% (inactive) in experiment [5]; 92.6% in experiment [6] (setting [16]); 108% in experiment [6] (setting [17]). The viability is 97.7% (inactive) in experiment [12] and 102% (inactive) in [13]. Moreover, the Her2 level in experiment [2] is 92% (inactive). The differential viability (reversal) in experiment [6] (H69AR cells + 2 uM doxorubicin) was 15.3% (inactive). Further, the inhibition is -2.43% (inactive) in [7], -3.17% (inactive) in experiment [8] and -0.565% (inactive) in [14]. In addition, the growth inhibition is -7.46% (inactive) in [9] and -8.69% (inactive) in experiment [10]. In experiment [11], the viability increase was -2.08% (inactive). Moreover, the RAM network inhibition in [15] is 4.55% (inactive).
